Screening results (PubChem)
Shown are actives, neighbours in structure and some others; about 6.9% of the full set was active somewhere.
MCF10A rerep: inducers of DNA re-replication in MCF 10A breast cells; AID 624296; MCF 10A DNA re-replication, Hoechst nuclear intensity, 48 h; 350,000 compounds, 2.9% hits; Potency, µM (top dose mostly 46.1 µM), without a hit: at the highest dose activity, positive = re-replication, most hits filed as activators; also: potency is read from the fitted curve at half-maximal effect; % of control where 0% means no effect; nearly all actives have a fitted effect of over 50% in size
IL-1B inflam inh: inhibitors of inflammasome signaling (IL-1 beta secretion) | THP-1 LPS/ATP IL-1B secretion, AlphaLISA, 16 h; stronger effect = lower value | activity change, % at 57.5 µM | 360,000 compounds, 4.7% hits; in the data active = activity change below about -50%; inconclusive = mostly about -30% to -49%; also: % is scaled to controls: 0 for no effect and ±100 for the full control effect
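Secreted IL-1B measured by AlphaLISA bead assay after 16 h compound exposure of THP-1 cells; compounds (final up to 57.5 uM) added 1 h before LPS (250 ng/mL) and ATP (1.25 mM) stimulation; lower signal means less secretion.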
Vif-A3F inh: inhibitors of Vif-A3F interaction. Potency, µM (doses to about 46.1 µM), for the others: at the top dose activity, negative = active. 390,000 compounds, 0.2% hits. HeLa A3F-eYFP + Vif (tagged APOBEC3F with the HIV-1 protein that degrades it), YFP fluorescence increase. AID 602313; also: potency is read from the fitted curve at half-maximal effect; % of control where 0% means no effect; nearly all actives have a fitted effect of over 65% in size
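Fluorescence increase (Ex 488/Em 500-530) after overnight compound treatment at 37 deg C flags inhibition of Vif-driven A3F-eYFP loss in stable HeLa A3F-eYFP/Vif cells seeded overnight beforehand.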
Vif-APOBEC3G blk: Vif-A3G binding inhibition. Q9HC16. HeLa A3G-eYFP + Vif (tagged APOBEC3G with the HIV-1 protein that degrades it), YFP fluorescence, overnight. Potency, µM (highest dose often 46.1 µM), for the others: at the highest dose activity, negative = active, hits mostly inhibitors. 410,000 compounds, 0.076% hits. AID 602310; also: potency is read from the fitted curve at half-maximal effect; % is scaled to controls: 0 for no effect and ±100 for the full control effect; nearly all actives have a fitted effect of over 60% in size
Target sequence (Q9HC16 whole entry, looked up): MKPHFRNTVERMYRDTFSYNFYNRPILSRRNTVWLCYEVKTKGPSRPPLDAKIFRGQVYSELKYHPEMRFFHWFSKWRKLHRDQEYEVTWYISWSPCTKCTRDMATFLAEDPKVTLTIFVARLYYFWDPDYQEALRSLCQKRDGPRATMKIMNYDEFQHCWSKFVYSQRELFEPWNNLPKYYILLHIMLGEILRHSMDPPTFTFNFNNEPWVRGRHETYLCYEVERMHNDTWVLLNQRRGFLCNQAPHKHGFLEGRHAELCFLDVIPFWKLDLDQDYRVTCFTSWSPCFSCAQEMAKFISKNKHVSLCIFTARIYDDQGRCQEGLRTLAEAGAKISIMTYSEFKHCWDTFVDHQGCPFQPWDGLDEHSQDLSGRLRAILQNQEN
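HeLa cells stably expressing Vif and C-terminally eYFP-tagged A3G, seeded overnight at 37 deg C, then exposed to compound by pintool overnight at 37 deg C. Rise in yellow fluorescence (Ex 488/Em 500-530, Acumen) marks blocked Vif-driven A3G degradation.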
SW480 rereplic: inducers of DNA re-replication in SW480 colon cancer cells | SW480 DNA re-replication, Hoechst DNA content imaging, 48 h | 340,000 compounds, 1.8% hits | Potency, µM (series often up to 46.1 µM), inactives show at the top dose re-replication activation, hits mostly activators; also: potency is read from the fitted curve at half-maximal effect; % of control where 0% means no effect; nearly all actives have a fitted effect of over 55% in size
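Quantitative HTS format with DMSO vehicle controls; 48 hr drug incubation at 37 C, then 40 min Hoechst staining and scanning imager measurement at 405 nm excitation.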
Giardia kill: kills Giardia lamblia. activity change, % at 7.66 µM, hits read low. AID 540267. Giardia lamblia trophozoite viability. 340,000 compounds, 0.15% hits; in the data active = activity change below about -80%; inconclusive = between about -30% and that limit;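 also: parasites exposed to compound for two days anaerobically before the ATP read; % is scaled to controls: 0 for no effect and ±100 for the full control effect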
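Anaerobic 48 hrs incubation at 37 deg C of 100 trophozoites/well with test compounds; ATPLite 1-Step luminescence, 15-30 min RT, reports cellular ATP as viability.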
* marks the source's active call; other numbers are inactive results; ? = inconclusive; . = no result given. Unless noted, calls follow the shape of the dose curve; as a rule, active = well fitted curve in the direction sought with a large enough effect; inconclusive = small, poorly fitted or top-dose-only effect, or another doubt; inactive = no such curve, though single readings can be large; an effect the other way counts as inactive or inconclusive.

SMILES	MCF10A rerep	IL-1B inflam inh	Vif-A3F inh	Vif-APOBEC3G blk	SW480 rereplic	Giardia kill
CC(=O)Nc1ccc(-c2noc(-c3csc([C@@H]4C[C@H](O)[C@@H](CO)O4)n3)n2)cc1	.	-54.6*	.	2.0%	.	.
CCOC(=O)C1=C(C)NC2=C(C(=O)CCC2)C1c1cccs1 (centres undefined)	3.1%	11.6	-2.6%	0.5%	-6.2%	2.5
CC(C)N(C(=O)[C@H]1C[C@H](CC(=O)NCC23CC4CC(CC(C4)C2)C3)C(=O)N2CCc3c([nH]c4ccc(Cl)cc34)[C@]12C)C(C)C	5.5%	-75.3*	?	-1.6%	?	17.2
COc1ccc2[nH]c(=O)c(CN(Cc3ccco3)Cc3nnnn3Cc3ccccc3)cc2c1	2.1%	-8.2	2.9%	-7.7%	2.2%	-11.3
O=C1NCC(=O)N2C(c3ccccc3)c3[nH]c4ccccc4c3C[C@@H]12 (some centres undefined)	1.0%	-10.4	3.2%	0.4%	-32.2%	-12.0
CCOC(=O)CNC(=O)CSc1ncnc2c1cnn2Cc1ccccc1	13.8%	-100.4*	-1.4%	-1.2%	2.7%	-22.8
c1ccc(CNc2nc(-c3cccs3)nc3ccccc23)cc1	?	.	?	-5.1%	-7.1%	-6.4
O=C(c1ccc2ccccc2c1)C1CCCN(C(=O)c2noc3c2CCCC3)C1 (centres undefined)	?	-71.5*	-0.1%	1.4%	-5.6%	6.3
O=C(CN1CCN(S(=O)(=O)N2CCCCC2)CC1)Nc1cc(Cl)cc(Cl)c1	24.2%	-65.4*	11.3%	-2.9%	-0.6%	-2.2
COc1cc(OC)c(-c2nn3c(-c4cc(C)[nH]n4)nnc3s2)cc1OC	.	.	.	-2.0%	.	11.1
O=C(CNCc1ccccc1)Nc1ccc(Cl)cc1	18.4µM*	1.1	-15.4%	?	?	-14.2
CC(=O)OCCN(C)c1cc(SC(C)C)c2nonc2c1[N+](=O)[O-]	?	-68.3*	2.1%	-16.4%	?	15.8
Cc1nn(-c2nc3ccccc3[nH]2)c(=O)c2ccccc12	29.6%	-15.8	?	-5.3%	2.9%	-96.9*
COc1ccc(NC(=S)N(CCCN2CCC(C)CC2)Cc2cccs2)cc1Cl	12.3%	?	-4.2%	4.2%	16.7%	-4.8
COc1cc(C(=O)N/N=C/c2cc([N+](=O)[O-])cs2)cc(OC)c1OC	5.8µM*	22.4	1.3%	?	?	-18.2
CCOC(=O)C1=C(C)NC(C)=C(C(=O)OCC)C1c1ccc(O)cc1	-2.4%	-3.7	3.2%	-7.6%	-3.2%	-7.3
CCN(CC)CCN1CCN(c2cncc(-c3ccc4ccccc4c3)n2)CC1	.	-59.5*	.	?	.	.
COc1cc(C2CC(=O)N(c3ccc(C)cc3)C(=O)C2)cc(OC)c1OC	6.51µM*	36.4	-2.0%	?	3.66µM*	23.3
CCOc1ccccc1C1CC(=O)Nc2c1c(=O)n(C)c1ncnn21 (centres undefined)	.	.	5.3%	2.4%	.	.
OC1(c2ccccc2)CN(c2ccccc2)C2=[N+]1CCS2 (centres undefined)	26.0%	-66.4*	1.4%	-6.0%	?	-0.3
Cc1ccc(S(=O)(=O)CCC(=O)OCC(=O)c2cc(C)ccc2C)cc1	1.4%	10.8	5.1%	1.0%	-0.4%	-13.7
O=C(CSc1nnnn1-c1ccccc1)Nc1ccc(N2CCOCC2)c(Cl)c1	0.6%	-0.2	-0.6%	-0.7%	9.8%	1.2
CC1CCCCN1C(=O)c1cc2nc(-c3ccccc3)cc(-c3ccccc3)n2n1 (centres undefined)	?	-61.5*	.	-0.8%	?	4.5
Cc1cccc2cc(C3CC(c4ccco4)=NN3S(C)(=O)=O)c(Cl)nc12 (centres undefined)	-0.7%	-28.8	1.5%	-11.3%	?	-10.0
Cc1cc(NC(=O)NC(=O)c2ccccc2NC(=O)CN(C)C)ccc1Oc1ncc(Br)cn1	14.6µM*	59.8	-20.1%	?	6.51µM*	-1.4
SMILES	MCF10A rerep	IL-1B inflam inh	Vif-A3F inh	Vif-APOBEC3G blk	SW480 rereplic	Giardia kill
CCOC(=O)c1ccc(Nc2nc3nonc3nc2Nc2cccc(C)c2C)cc1	.	.	1.6%	12.8%	.	.
O=C(Nc1ccc(C(F)(F)F)cc1[N+](=O)[O-])O[C@H]1[C@H](Cc2ccccc2)NS(=O)(=O)[C@H]2C[C@@H]3C=C[C@]12O3	-0.5%	-50.3*	0.5%	-11.5%	8.2%	-4.3
OC(COc1ccc(Cl)cc1Cl)CN1CCc2ccccc2C1 (centres undefined)	?	-21.5	-5.2%	-7.9%	3.5%	24.4
COc1ccc(-c2cc(C3C4C=CCC(C)C4C(=O)N3Cc3ccccc3)ccc2F)cc1OC (centres undefined)	.	.	.	0.3%	.	6.5
COc1ccccc1NC(=O)CSc1nnc(CC(=O)Nc2ccccc2)n1C	-2.1%	-50.2*	4.1%	-4.3%	-3.8%	-15.1
Cc1cc(-c2nn(-c3ccccc3F)cc2CN2CCC(O)CC2)c(C)s1	0.9%	-10.4	3.3%	-0.4%	-1.7%	-14.1
CCC(=O)Nc1cc2[nH]c(=O)cc(C)c2cc1C	0.651µM*	-4.8	5.8%	-4.9%	-22.4%	-2.3
O=C(NCc1ccccc1Cl)c1ccc2c(c1)nnn2C1CCCC1	.	.	-3.2%	-1.6%	.	.
Cc1cc2oc(=O)cc(C)c2cc1NC(=O)CCl	29.3%	-84.3*	?	?	?	8.7
O=C(NNC(=S)Nc1ccc(F)c(Cl)c1)c1ccccc1Br	?	-61.7*	4.9%	-19.1%	11.8%	-12.8
Cc1ccccc1OCc1nc2ccccc2c(=O)n1/N=C/c1cn[nH]c1-c1ccccc1	?	-52.7*	-9.0%	-12.8%	?	-8.2
Cc1nc([N+](=O)[O-])c(Sc2nc3ccc([N+](=O)[O-])cc3[nH]2)n1Cc1ccccc1	18.4µM*	-76.0*	?	?	?	-1.1
Cc1cccc(N2CCN(CCCNc3ncnc4onc(-c5ccc(Cl)cc5)c34)CC2C)c1 (centres undefined)	.	.	-0.4%	-6.3%	.	.
O=C(CNCc1ccccc1)Nc1ccccc1-c1ccccc1	23.1µM*	-14.3	-13.3%	-0.7%	-3.2%	10.6
COc1ccc(C)cc1NC(=O)Nc1ccc(C(=O)N2CCCC2)cc1	4.0%	?	-0.4%	-4.7%	6.3%	4.5
Cc1ccc(-c2nc3cccnc3o2)cc1NC(=O)COc1ccc(Cl)cc1C	26.9%	-0.5	-7.6%	1.0%	-1.2%	26.8
Cc1ccc(NC(=O)Cn2c(=O)oc3cc(S(=O)(=O)N4CCC(C)CC4)ccc32)cc1Cl	.	.	-8.6%	-2.9%	.	.
Cc1ccc(CCNc2nc3c(S(=O)(=O)c4ccc(C)cc4)nnn3c3ccsc23)cc1	.	.	9.3%	1.5%	.	.
O=C(/C=C/c1ccc(OCc2ccccc2)c(OCc2ccccc2)c1)c1cccnc1	?	-94.7*	-6.2%	-10.3%	?	4.6
